16 molecules from PubChem BioAssay (EPA / NIEHS) can be followed below.

Inconclusive results are not listed. The source made the active and inactive calls. Rule for the calls: active = hit-call score of the fitted dose curve at least 0.9, where 1 is the maximum; inactive = score below 0.9.

A word on the AC50: it is the concentration giving half of the maximal activity seen.

Read-out in this assay: ABC Transporter (ABCB11), ABCB11 (gene 8647)
Briefly: CLD_ABCB11_24hr: CellzDirect (CLD) Gene Expression Assay for ABC Transporter (ABCB11) at 24 hours (AID 2283674). The procedure: CLD_24hr is a cell-based, multiplexed-readout assay that uses hepatocyte, a human liver primary cell, with measurements taken at 24 hours after chemical dosing in a 96-well plate.CLD_ABCB11_24hr is one of 16 assay component(s) measured or calculated from the CLD_24hr assay. It is designed to make measurements of mRNA induction, a form of inducible reporter, as detected with chemiluminescence signals by Quantitative Nuclease Protection Assay (qNPA) technology.Data from the assay component CLD_ABCB11_24hr was analyzed at the endpoint, CLD_ABCB11_24hr, in the positive analysis fitting direction relative to DMSO as the negative control and baseline of activity. Using a type of inducible reporter, gain-of-signal activity can be used to understand changes in the reporter gene as they relate to the gene ABCB11. Furthermore, this assay endpoint can be referred to as a primary readout. To generalize the intended target to other relatable targets, this assay endpoint is annotated to the transporter intended target family, where subfamily is ABC transporter.
Human hepatocyte cultures were treated daily for two consecutive days with fresh dosing solutions containing appropriate concentrations of the 320 ToxCast chemicals (chemical identities were blinded to CellzDirect and other ToxCast collaborators), vehicle control (0.2% DMSO), and positive control inducers as summarized in Table 1. Due to the large number of treatment groups and chemicals examined, the ToxCast chemicals were divided into two groups (spanning two independent cultures of hepatocytes from separate donor preparations (Hu778: ToxCast plates 1 and 2; Hu776: ToxCast plates 3 and 4). Each preparation of human hepatocyte cultures was treated with respective vehicle control, medium only control, set of six positive controls/reference chemicals for the five hepatic receptor pathways, and a subset of eight of the ToxCast chemicals (indoxacarb, pyrithiobac-sodium, norflurazon, cyhalofop-butyl, methomyl, thiram, acetochlor, and propiconazole). These replicate data, coupled with internal replicates designed within the blinded ToxCast chemical library, provided additional data to evaluate interindividual differences between hepatocyte preparations and their potential impact on chemical profiles.Cell morphology and integrity were evaluated using phase-contrast microscopy as an indicator of hepatocyte cell health (Tyson & Green, 1987). Cultures for each treatment group (i.e., media, vehicle [0.2% DMSO], positive control inducers [multiple concentrations], and the ToxCast chemicals [multiple concentrations]) were observed and cell morphology was assessed relative to vehicle control cultures at each harvest time point (0, 6, 24, or 48 h). […] Images were evaluated at the conclusion of the study to assess changes in cell integrity and account for the effects of chemical exposure on uncharacteristic changes in concentration-dependent gene expression profiles. The results from these determinations of apparent cytotoxicity were annotated (yes/no) alongside the corresponding qNPA data for reference.At the conclusion of each treatment period, hepatocyte cultures (96-well) were washed with 1 volume of HBSS, lysed by addition of 25 ul ArrayPlate lysis buffer (HTG, Tucson, AZ), and 70 ul/well of Denaturation Oil, denatured by incubation at 95C for 10 min, and frozen at approximately -70C until analysis by nuclease protection assay (qNPA) (Roberts et al., 2007). For qNPA analysis, cell lysates were thawed at 50C for approximately 30 min, qNPA probes were added, and samples were incubated at 95C for 10 min to begin the detection process by denaturing the target RNA, dissociating the duplexes and secondary structure hybridization. At the conclusion of the hybridization period, S1 nuclease reagent was added to each sample to digest all nonprotected nucleotides at 50C for 60-90 min. […]
Regarding `CCCCOC(=O)c1ccccc1C(=O)OCCCC`, the molecule was called inactive.

`CN(C)C(=S)SSC(=S)N(C)C`: the outcome was inactive. The same measure, in the same setting: then `CCCCC(CC)COC(=O)c1ccccc1C(=O)OCC(CC)CCCC` (stereo unspecified), with “inactive”; and `C#CCOS(=O)OC1CCCCC1Oc1ccc(C(C)(C)C)cc1` (stereo unspecified), with “inactive”.

With `COC(=O)N(OC)c1ccccc1COc1ccn(-c2ccc(Cl)cc2)n1`, the half-maximal activity concentration (AC50) is 6.18 µM (active). Turning to `Oc1ccccc1-c1ccccc1`, the outcome was inactive. Regarding `C=CC1(C)OC(=O)N(c2cc(Cl)cc(Cl)c2)C1=O` (stereo unspecified), the molecule was classed as inactive. Turning to `COP(=S)(OC)Oc1nc(Cl)c(Cl)cc1Cl`, the molecule was classed as inactive. With `O=C(O)c1nc(Cl)ccc1Cl`, the outcome was inactive. For the molecule `COc1nc(C)nc(NC(=O)NS(=O)(=O)c2ccccc2Cl)n1`, the outcome was inactive.

On to `CCCN(CCC)c1c([N+](=O)[O-])cc(S(N)(=O)=O)cc1[N+](=O)[O-]`, for which the molecule was called inactive. Still for that read-out and setting: then `CC(C)(C)c1ccc(CSc2cnn(C(C)(C)C)c(=O)c2Cl)cc1`, with “inactive”; and `COC(=O)c1ccccc1C(=O)OC`, with “inactive”. For `COC(=O)C(C)Oc1ccc(Oc2ccc(Cl)cc2Cl)cc1` (stereo unspecified), the molecule was called inactive.

Regarding `CCc1nn(C)c(C(=O)NCc2ccc(C(C)(C)C)cc2)c1Cl`, the AC50 was 34.8 µM (active). With `COc1nc(C)nc(NC(=O)NS(=O)(=O)c2ccccc2CCC(F)(F)F)n1`, the molecule was called inactive.
